Measurements published in PubChem BioAssay (NCATS).
Results filed as inconclusive are left out. Calls of active or inactive are those of the source. The call rests on the fitted dose curve; in most records, active means well fitted inhibition curve with a large enough effect; inconclusive means small, poorly fitted or top-dose-only effect; inactive means flat fitted curve, though single readings scatter.

How the values were obtained:
Test in all cases: qHTS profiling for inhibitors of Plasmodium falciparum proliferation (AID 504749); further: nearly all actives have a fitted effect of over 60% in size
Settings in all cases: P. falciparum in erythrocytes, SYBR Green DNA, 72 h; series mostly up to 28.7 µM
CP215 = test system: CP215
Outline: (§1)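 In a 72 h erythrocytic culture (37 C, humidified, 5% CO2) at 2.5% hematocrit and 0.3% starting parasitemia, compounds were tested; SYBR Green I in detergent lysis buffer stained parasite DNA overnight.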

CP217 = test system: CP217
Outline: as §1

CP237 = test system: CP237
Outline: as §1

CP238 = test system: CP238
Outline: as §1

CP247 = test system: CP247
Outline: as §1

CP250 = test system: CP250
Outline: as §1

CP252 = test system: CP252
Outline: as §1

CP256 = test system: CP256
Outline: as §1

CP260 = test system: CP260
Outline: as §1

CP262 = test system: CP262
Outline: as §1

CP265 = test system: CP265
Outline: as §1

CP266 = test system: CP266
Outline: as §1

CP268 = test system: CP268
Outline: as §1

CP269 = test system: CP269
Outline: as §1

CP286 = test system: CP286
Outline: as §1

CP291 = test system: CP291
Outline: as §1

CP297 = test system: CP297
Outline: as §1

CP305 = test system: CP305
Outline: as §1

CP315 = test system: CP315
Outline: as §1

CP325 = test system: CP325
Outline: as §1

Measured: Potency

C[C@](N)(Cc1ccc(O)c(O)c1)C(=O)O
inactive: CP215 | CP217 | CP237 | CP238 | CP247 | CP250 | CP252 | CP256 | CP260 | CP262 | CP265 | CP266 | CP268 | CP269 | CP286 | CP291 | CP297 | CP305 | CP315 | CP325

CCOC(=O)c1ncn2c1CN(C)C(=O)c1cc(F)ccc1-2
inactive: CP215 | CP217 | CP237 | CP238 | CP247 | CP250 | CP252 | CP256 | CP260 | CP262 | CP265 | CP268 | CP269 | CP286 | CP291 | CP297 | CP305 | CP315 | CP325

Cc1cn([C@H]2C[C@H](N=[N+]=[N-])[C@@H](CO)O2)c(=O)[nH]c1=O
inactive: CP215 | CP217 | CP237 | CP238 | CP247 | CP250 | CP252 | CP256 | CP260 | CP262 | CP265 | CP266 | CP268 | CP269 | CP286 | CP291 | CP297 | CP305 | CP315 | CP325

CN1CCN2c3ccccc3Cc3ccccc3C2C1 (stereo not drawn)
inactive: CP215 | CP217 | CP237 | CP238 | CP247 | CP250 | CP252 | CP256 | CP260 | CP262 | CP265 | CP266 | CP268 | CP269 | CP286 | CP291 | CP297 | CP305 | CP315 | CP325

CN1CCC(=C2c3ccccc3C=Cc3ccccc32)CC1
inactive: CP215 | CP217 | CP237 | CP238 | CP247 | CP250 | CP252 | CP256 | CP260 | CP262 | CP265 | CP266 | CP286 | CP291 | CP297 | CP305 | CP315 | CP325

CC(C)NCC(O)c1ccc(O)c(O)c1 (stereo not drawn)
inactive: CP215 | CP217 | CP237 | CP238 | CP247 | CP250 | CP252 | CP256 | CP260 | CP262 | CP265 | CP268 | CP269 | CP286 | CP291 | CP297 | CP305 | CP315 | CP325

COc1ccccc1OCC(O)CN1CCN(CC(=O)Nc2c(C)cccc2C)CC1 (stereo not drawn)
inactive: CP215 | CP217 | CP237 | CP238 | CP247 | CP250 | CP252 | CP256 | CP260 | CP262 | CP265 | CP266 | CP268 | CP269 | CP286 | CP291 | CP297 | CP305 | CP315 | CP325

CS(=O)(=O)CCNCc1ccc(-c2ccc3ncnc(Nc4ccc(OCc5cccc(F)c5)c(Cl)c4)c3c2)o1
inactive: CP215 | CP217 | CP237 | CP238 | CP247 | CP250 | CP252 | CP256 | CP260 | CP262 | CP265 | CP266 | CP269 | CP286 | CP291 | CP305 | CP315 | CP325

CC(CCc1ccc(O)cc1)NCCc1ccc(O)c(O)c1 (stereo not drawn)
inactive: CP215 | CP217 | CP237 | CP238 | CP247 | CP250 | CP252 | CP256 | CP260 | CP262 | CP265 | CP266 | CP268 | CP269 | CP286 | CP291 | CP297 | CP305 | CP315 | CP325

CC(=O)OCC(CCn1cnc2cnc(N)nc21)COC(C)=O
inactive: CP215 | CP217 | CP237 | CP238 | CP247 | CP250 | CP252 | CP256 | CP260 | CP262 | CP265 | CP268 | CP269 | CP286 | CP291 | CP297 | CP305 | CP315 | CP325

NS(=O)(=O)c1cc2c(cc1Cl)NCNS2(=O)=O
inactive: CP215 | CP217 | CP237 | CP238 | CP247 | CP250 | CP252 | CP256 | CP260 | CP262 | CP265 | CP266 | CP268 | CP269 | CP286 | CP291 | CP297 | CP305 | CP315 | CP325

CS(=O)(=O)Nc1ccc([N+](=O)[O-])cc1Oc1ccccc1
inactive: CP215 | CP217 | CP237 | CP238 | CP247 | CP250 | CP252 | CP256 | CP260 | CP262 | CP265 | CP266 | CP268 | CP269 | CP286 | CP291 | CP297 | CP305 | CP315 | CP325

Cn1cnc2c1c(=O)[nH]c(=O)n2C
inactive: CP215 | CP217 | CP237 | CP238 | CP247 | CP250 | CP252 | CP256 | CP260 | CP262 | CP265 | CP266 | CP268 | CP269 | CP286 | CP291 | CP297 | CP305 | CP315 | CP325
